In all, about 33,000 sequences were measured (“e-score”: median about -0.053, highest 2% from about 0.38 on). The full list was thinned out, with the highest values kept by preference.

The target of the assay is T1, SIX1 homeodomain (reference allele) (human, UniProt Q15475 108-198).
T1 sequence: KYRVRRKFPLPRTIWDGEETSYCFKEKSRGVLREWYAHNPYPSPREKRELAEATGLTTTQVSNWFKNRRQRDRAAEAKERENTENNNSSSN
The assay can be described thus: universal protein binding microarray; Universal all-10-mer PBM (8x60K, AMADID 030236), 300 nM GST-tagged protein, Alexa Fluor 488 anti-GST; buffer, salt, pH and temperature not stated (as in Berger); high values mean tight binding. The note with it: protein: ivt; tags: N-terminal GST; dsDNA, one strand shown. The method, boiled down:
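Binding was expressed as 8-mer E-scores calculated with the Universal PBM Analysis Suite. The GST-tagged homeodomains, made by in vitro transcription/translation, were applied in duplicate at 300 nM final concentration to universal 'all 10-mer' protein binding microarrays (8×60K format).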
In the case of GTAGATCA, the binding signal was 0.29 ± 0.0141 E-score. The value for AATACCTC was 0.331 ± 0.0598 E-score; that for ACGGATCT was 0.324 ± 0.0553 E-score. Take ATACGTGG: the binding signal turned out to be 0.272 ± 0.04 E-score. For the sequence GAGGAATA, the binding signal turned out to be 0.21 ± 0.0309 E-score.

Turning to ATATTCAG, the binding signal is 0.164 ± 0.0437 E-score. As for ACGGATCG, the figure is 0.354 ± 0.0265 E-score. The value for GTATTAAA was 0.246 ± 0.142 E-score. Consider CCTGGATC, for which the binding signal came to 0.251 ± 0.0575 E-score. ACATATCT: the binding signal came to 0.233 ± 0.09 E-score. As for TGTATTAA, the figure is 0.275 ± 0.027 E-score; as for ATCTGCCA, 0.187 ± 0.0302 E-score; as for GATCGAGA, 0.295 ± 0.041 E-score. For the sequence ATCGAGTA, the binding signal turned out to be 0.226 ± 0.00853 E-score. As for ATTATCCC, the figure is 0.274 ± 0.0711 E-score. The value for AATAACAC was 0.151 ± 0.0395 E-score; that for GATTAATA was 0.301 ± 0.0732 E-score. The value for CTATCTGA was 0.231 ± 0.0348 E-score; that for ATCGTTGC was 0.202 ± 0.04 E-score. For the sequence CCATATAG, the binding signal was 0.211 ± 0.0217 E-score. CTCATCTC: the binding signal turned out to be 0.158 ± 0.0133 E-score. For the sequence ATATCATC, the binding signal turned out to be 0.46 ± 0.0219 E-score.

As for GCGATACC, the binding signal worked out at 0.4835 ± 0.00434 E-score. As for TACAAGTA, the figure is 0.162 ± 0.0274 E-score. The value for CGGGTGTA was 0.265 ± 0.0586 E-score; that for GGATCACA was 0.4356 ± 0.00108 E-score.

Consider ATGATCCG, for which the binding signal came out at 0.452 ± 0.00636 E-score. The value for ATACCAAA was 0.317 ± 0.0247 E-score. In the case of ATAGGCGG, the binding signal is 0.1969 ± 0.00138 E-score. The value for AGTGGTAT was 0.35 ± 0.0207 E-score; that for ATGTATCC was 0.407 ± 0.00354 E-score.

For the sequence AGTATTAC, the binding signal amounted to 0.188 ± 0.0763 E-score. Turning to CAATATCA, the binding signal stood at 0.306 ± 0.111 E-score. As for TGATACCA, the figure is 0.4811 ± 0.00363 E-score.

With AGGTATCC, the binding signal amounted to 0.461 ± 0.0111 E-score.

ATAGATAT: the binding signal amounted to 0.389 ± 0.0559 E-score. As to GATCTCCC, the binding signal turned out to be 0.361 ± 0.00166 E-score. As to ATCGGGGG, the binding signal was 0.223 ± 0.00524 E-score.

As for ATGATACG, the binding signal was 0.48 ± 0.01 E-score. The value for GGCGGATA was 0.403 ± 0.0134 E-score. Regarding CGTTGATC, the binding signal came out at 0.152 ± 0.0357 E-score. Take ATACTTGC: the binding signal turned out to be 0.215 ± 0.0473 E-score. As for AGATACCC, the figure is 0.4684 ± 0.00214 E-score. For ATAACCCC, the binding signal was 0.251 ± 0.0341 E-score.

Regarding GGATCGCC, the binding signal was determined as 0.342 ± 0.0494 E-score. The value for CGATATGC was 0.428 ± 0.00624 E-score; that for AACTGGAT was 0.172 ± 0.0594 E-score; that for GATCCGAA was 0.357 ± 0.0457 E-score. The value for CCCATATA was 0.309 ± 0.0133 E-score. The value for GAGAGATC was 0.286 ± 0.00645 E-score. ATATCGCC: the binding signal worked out at 0.441 ± 0.0115 E-score. For the sequence TCAATCCA, the binding signal is 0.163 ± 0.0587 E-score. For ACCCCCCG, the binding signal amounted to 0.168 ± 0.0136 E-score. As to GTATAGTA, the binding signal was found to be 0.285 ± 0.0663 E-score. As for ATGTATGA, the figure is 0.261 ± 0.0176 E-score. The value for ACACGATG was 0.156 ± 0.0256 E-score; that for CGATCCCG was 0.332 ± 0.04 E-score.

On to GAGGGATC, for which the binding signal was 0.397 ± 0.00899 E-score.

Consider GGTATAAA, for which the binding signal came out at 0.286 ± 0.0691 E-score. Regarding CACAGATC, the binding signal is 0.277 ± 0.0367 E-score. As for ATACCGCC, the figure is 0.418 ± 0.0211 E-score; as for CCTGTATC, 0.365 ± 0.02 E-score; as for AGGATCTG, 0.244 ± 0.0478 E-score. The value for TATCACCA was 0.42 ± 0.031 E-score; that for AGGTGAGA was 0.159 ± 0.0138 E-score. As for CCGATACA, the figure is 0.355 ± 0.0604 E-score; as for ATGGATCC, 0.362 ± 0.0547 E-score; as for AATACTCG, 0.165 ± 0.0216 E-score. In the case of AGATATTG, the binding signal worked out at 0.311 ± 0.0669 E-score. Regarding AGCGCGAT, the binding signal worked out at 0.166 ± 0.026 E-score. The value for ATCGCACG was 0.2071 ± 0.000375 E-score; that for TCATCCGA was 0.255 ± 0.0149 E-score.

On to ATCACGCA, for which the binding signal turned out to be 0.203 ± 0.00725 E-score. The value for AGACCCGA was 0.196 ± 0.0537 E-score. The value for GGATAGTA was 0.332 ± 0.00348 E-score; that for ACCCAGCT was 0.181 ± 0.00331 E-score; that for AATACCCG was 0.293 ± 0.0206 E-score.

Regarding AGAGTATC, the binding signal worked out at 0.465 ± 0.0179 E-score. The value for GATAGCCC was 0.303 ± 0.0137 E-score; that for ATCCCCGA was 0.368 ± 0.0273 E-score; that for AAGTATTG was 0.157 ± 0.085 E-score. The value for CGGGTCTC was 0.187 ± 0.0479 E-score; that for AGCGGATC was 0.375 ± 0.0283 E-score; that for AGATACAT was 0.329 ± 0.00303 E-score. On to CGTGTCAC, for which the binding signal stood at 0.1957 ± 0.000728 E-score. Take GCATACGA: the binding signal is 0.157 ± 0.0596 E-score.

As for CCGGAGAC, the binding signal amounted to 0.184 ± 0.00939 E-score. For the sequence GCGGTATA, the binding signal is 0.3752 ± 0.00298 E-score. The value for ATACGGAT was 0.4254 ± 0.00356 E-score; that for AATACGCC was 0.188 ± 0.0403 E-score; that for GCATATAA was 0.175 ± 0.0587 E-score. The value for ATCGCTTG was 0.156 ± 0.032 E-score. For the sequence ATCGAAGA, the binding signal amounted to 0.293 ± 0.0315 E-score. As for TAGGGATA, the figure is 0.41 ± 0.00754 E-score; as for GGATCGGA, 0.38 ± 0.0357 E-score; as for ATCTTGCA, 0.216 ± 0.0388 E-score.

As to ACTATCCA, the binding signal worked out at 0.241 ± 0.0211 E-score. Consider ACACCCGA, for which the binding signal amounted to 0.294 ± 0.0236 E-score. Regarding GATCAATC, the binding signal was 0.366 ± 0.0109 E-score. Turning to CCCCTATC, the binding signal was 0.405 ± 0.0204 E-score. On to AGCTATCG, for which the binding signal came out at 0.284 ± 0.0882 E-score. As for ATATGACA, the figure is 0.2181 ± 0.00196 E-score; as for GACATATC, 0.386 ± 0.0597 E-score; as for CAGATTAA, 0.217 ± 0.0579 E-score. For the sequence GATCCATC, the binding signal was 0.364 ± 0.0371 E-score. The value for TATCTACA was 0.167 ± 0.0212 E-score; that for AATCCGAT was 0.3407 ± 0.0025 E-score; that for GATCTGCA was 0.258 ± 0.0208 E-score. For GAGCCGGA, the binding signal was determined as 0.166 ± 0.0429 E-score. As for AGACCATA, the figure is 0.19 ± 0.0814 E-score; as for CACCGATC, 0.305 ± 0.0428 E-score. As to CGAGATCA, the binding signal was determined as 0.287 ± 0.035 E-score. As for ATCGCCCG, the figure is 0.198 ± 0.0602 E-score. The value for TATATCAA was 0.361 ± 0.0752 E-score; that for GACACCCC was 0.436 ± 0.0137 E-score; that for AAACGTAT was 0.262 ± 0.0965 E-score.

For ACGATATC, the binding signal came out at 0.454 ± 0.0379 E-score.

As for ATATACGC, the binding signal was found to be 0.244 ± 0.0546 E-score. GGATCTCA: the binding signal was found to be 0.298 ± 0.0172 E-score. Take ATGCATCA: the binding signal is 0.198 ± 0.0685 E-score. As for CACCCGGA, the figure is 0.276 ± 0.0383 E-score.

For GGTACACC, the binding signal is 0.298 ± 0.064 E-score. ACACCGGA: the binding signal turned out to be 0.364 ± 0.0193 E-score.

For the sequence CACCGGCA, the binding signal amounted to 0.188 ± 0.0219 E-score.

Take ATCATTAC: the binding signal was 0.295 ± 0.0265 E-score. As for ACTGATAT, the figure is 0.442 ± 0.0273 E-score. As for ATGATCGC, the figure is 0.265 ± 0.0383 E-score; as for CCATATGC, 0.159 ± 0.0297 E-score; as for ACGATATG, 0.417 ± 0.0227 E-score. The value for ATAGCATA was 0.218 ± 0.00716 E-score; that for GATCCGCC was 0.427 ± 0.0138 E-score. Take ACTGATCC: the binding signal came out at 0.398 ± 0.007 E-score. On to ATACGTAT, for which the binding signal came to 0.421 ± 0.00632 E-score. The value for AACGACAC was 0.276 ± 0.0085 E-score; that for ATATTATG was 0.299 ± 0.0542 E-score. As for TAGTATCA, the figure is 0.457 ± 0.0196 E-score; as for TAATAATA, 0.225 ± 0.0789 E-score. For the sequence GAATATCC, the binding signal was 0.276 ± 0.0527 E-score. Turning to ATCCCTCA, the binding signal was 0.312 ± 0.0176 E-score. As for ATGTCTCA, the figure is 0.2 ± 0.0211 E-score; as for CCCACTGA, 0.191 ± 0.0775 E-score.

Turning to GGTATTAA, the binding signal came out at 0.366 ± 0.0749 E-score.

With GATACCGA, the binding signal was 0.4164 ± 0.00268 E-score. As for TGGATACA, the figure is 0.351 ± 0.0427 E-score; as for ACATTGAT, 0.154 ± 0.01 E-score. As for ATCGGTGG, the figure is 0.189 ± 0.0514 E-score. As for ATATCGAG, the figure is 0.335 ± 0.0302 E-score; as for ACTAGCCG, 0.183 ± 0.0569 E-score; as for AATATCGC, 0.299 ± 0.0725 E-score.

For the sequence CCGGGAGA, the binding signal came out at 0.177 ± 0.081 E-score. The value for GAGACGCC was 0.155 ± 0.0256 E-score. The value for CAGACACC was 0.291 ± 0.0577 E-score; that for ATCCCGAC was 0.238 ± 0.0448 E-score; that for ATACAGGG was 0.295 ± 0.0454 E-score. As for ATATCATA, the figure is 0.442 ± 0.0274 E-score. CCGTCTCA: the binding signal was 0.268 ± 0.0487 E-score. The value for CAGAACAA was 0.176 ± 0.0355 E-score; that for GGCGATGA was 0.193 ± 0.0619 E-score. The value for TATCAGCA was 0.327 ± 0.0344 E-score. For the sequence CGATACGC, the binding signal was 0.434 ± 0.00646 E-score. As for TATCGCGA, the figure is 0.395 ± 0.0175 E-score; as for CCGCGATC, 0.354 ± 0.0349 E-score.

With ATGCAATA, the binding signal was 0.192 ± 0.0352 E-score. As for CGTGATCC, the figure is 0.41 ± 0.0121 E-score. The value for ATACTACC was 0.23 ± 0.0327 E-score. As to GATCCAAA, the binding signal was 0.207 ± 0.0442 E-score. Consider ACGGATAG, for which the binding signal was 0.344 ± 0.0201 E-score. In the case of ATACACGA, the binding signal was found to be 0.234 ± 0.00563 E-score. As for ATAGGAGA, the figure is 0.185 ± 0.0295 E-score; as for AGCGGGAT, 0.289 ± 0.0282 E-score; as for GATCGCGC, 0.197 ± 0.0401 E-score. With TATCGCCA, the binding signal came out at 0.36392 ± 0.000113 E-score.
